In PubChem BioAssay (NCATS) one finds Potency data, which are given here for 19 compounds.

Inconclusive results are not listed. A call without a number means that no potency is given here. The source made the active and inactive calls. Calls come from the whole dose curve; as a rule, active = well fitted cell-killing curve with a large enough effect; inconclusive = small, poorly fitted or top-dose-only effect, or effect the other way; inactive = no such curve, though single readings can be large or run the other way.
Potency is the fitted concentration of half-maximal effect.

The assay can be described thus: Quantitative High-Throughput drug screen in 47 multiple myeloma cell lines against the NCATS MIPE library collection: RPMI8226_ATCC cell viability assay (AID 1919871). Note: nearly all actives have a fitted effect of over 30% in size. Particulars: RPMI8226 myeloma viability, CellTiter-Glo ATP luminescence, 48 h; series mostly up to 45.8 µM. In a few lines: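 Myeloma cells (500/well) treated with MIPE 4.0 compounds for 48 h at 37 °C, 5% CO2. Viability read as ATP via CellTiter-Glo luminescence after 5 min at RT; DMSO-only wells = 100%, media-only = 0% viability.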
In general terms: ATP-based viability assays read luminescence as a measure of living cells.
For the compound `Cc1cc(C(C)(C)C)cc(C)c1CC1=NCCN1`, the Potency entry was “inactive”. In the case of `O=C1Cc2cc(CCN3CCN(c4nsc5ccccc45)CC3)c(Cl)cc2N1` it was 20.9 µM (active). On to `CCC1(C)CC(=O)NC1=O` (centres undefined), for which the Potency result is “inactive”.

Regarding `O=C(Nc1ccc([N+](=O)[O-])cc1Cl)c1cc(Cl)ccc1O`, the Potency is 1.05 µM (active).

For `O=C(c1ccc(F)cc1)C1CCN(CCn2c(=O)[nH]c3ccccc3c2=O)CC1`, the Potency was 5.26 µM (active). `CN(CCOc1ccc(NS(C)(=O)=O)cc1)CCc1ccc(NS(C)(=O)=O)cc1`: the Potency result is “inactive”. In the case of `CC(COc1ccccc1)N(CCCl)Cc1ccccc1` (centres undefined) it was “inactive”; in that of `Clc1ccccc1C(c1ccccc1)(c1ccccc1)n1ccnc1`, 14.8 µM (active). As for `Cn1c(=O)c2[nH]cnc2n(C)c1=O`, the Potency result was “inactive”. Take `COc1ccccc1N1CCN(CC(O)COc2cccc3ccccc23)CC1` (centres undefined): the Potency is 26.4 µM (active).

For `CC(CCc1ccc(O)cc1)NCCc1ccc(O)c(O)c1` (centres undefined), the Potency is 18.7 µM (active). Consider `CC1COc2c(N3CCN(C)CC3)c(F)cc3c(=O)c(C(=O)O)cn1c23` (centres undefined), for which the Potency entry was “inactive”.

For the compound `Cc1cn([C@H]2C[C@H](N=[N+]=[N-])[C@@H](CO)O2)c(=O)[nH]c1=O`, the Potency entry is “inactive”.

As to `CN1CCN(C2=Nc3cc(Cl)ccc3Nc3ccccc32)CC1`, the Potency entry is “inactive”. The result for `CCOC(=O)C(C)(C)Oc1ccc(Cl)cc1` reads “inactive”. For `NC12CC3CC(CC(C3)C1)C2`, the Potency was 0.833 µM (active). With `Clc1ccc(C(c2ccccc2Cl)C(Cl)Cl)cc1` (centres undefined), the Potency is 23.5 µM (active). As for `CN(C)C(=N)N=C(N)N`, the Potency entry is “inactive”. `CN1CCC(=C2c3ccccc3CC(=O)c3sccc32)CC1`: the Potency entry was “inactive”.
